The list is not random: actives were taken first. Their share in the collection is about 2.6%.
Shn3 3UTR inh: reduction of Shn3 3'UTR firefly luciferase signal, primary screen, Schnurri-3 inhibitor project, cell-based, Clone20 osteoblasts, set 2 | Clone20 osteoblast Shn3 3'UTR firefly luciferase, 24 h | inhibition, % at 12.5 µM | 360,000 compounds, 0.52% hits;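 active means mean inhibition of at least 75% with every replicate also reaching 75%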
HIF-2a block: HIF-2a reporter inhibitors, primary screen, luminescence, 786-0 RCC cells | 786-0 RCC cells HIF-2a reporter, luciferase luminescence, overnight | AID 624352, 2012 | 360,000 compounds, 0.72% hits | inhibition, % at 18.8 µM;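 active means inhibition of the luminescence signal of 40% or more relative to plate controls, in a single-dose primary screen at 18.75 µM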
Peg3 promoter: Peg3 promoter-driven luciferase inhibitors, primary screen, cell-based, HeLa, luciferase luminescence; inhibition, % at 20 µM; 360,000 compounds, 1.7% hits; AID 588405, 2011; HeLa PEG-Prom luciferase reporter, overnight;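 active means inhibition of at least 50% at 20 µM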
KKLEB cytotox: cytotoxicity in KKLEB CF airway cells, primary screen, cytotoxicity control for CF NF-kB inhibitor project, cell-based, uHTS, fluorescence assay plates | activity change (cytotoxicity), % at 5 µM | AID 602141, 2011 | KKLEB CF airway cells viability, ATPlite luminescence, overnight; hits give low values; cells stimulated with P. aeruginosa culture filtrate | 360,000 compounds, 0.36% hits;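 active means corrected activity change at or below -50% at 5 µM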
CF NFkB inh: inhibitors of PAF-induced NF-kB signaling, primary screen, cell-based, GFP fluorescence, uHTS; KKLEB NF-kB-GFP reporter, GFP fluorescence overnight; inhibition, % at 5 µM; 360,000 compounds, 0.86% hits; AID 588850, 2011;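 active means at least 50% inhibition at 5 µM, scaled per plate between neutral and stimulator controls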;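 further: PAF is a Pseudomonas aeruginosa culture filtrate used as stimulus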
Mdm2-MdmX confirm: retested Mdm2-MdmX interaction blockers, confirmation, cell-based, luminescence, single concentration, set 2 | shares compounds with HIF-2a block | SaOS-2 split-luciferase Mdm2/MdmX complementation | inhibition, % at 8 µM | 740 compounds, 99% hits | AID 504601, 2011;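 active means mean inhibition of the luminescence signal across two replicates at or above 26 percent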
Target sequence (O15151 whole entry, looked up): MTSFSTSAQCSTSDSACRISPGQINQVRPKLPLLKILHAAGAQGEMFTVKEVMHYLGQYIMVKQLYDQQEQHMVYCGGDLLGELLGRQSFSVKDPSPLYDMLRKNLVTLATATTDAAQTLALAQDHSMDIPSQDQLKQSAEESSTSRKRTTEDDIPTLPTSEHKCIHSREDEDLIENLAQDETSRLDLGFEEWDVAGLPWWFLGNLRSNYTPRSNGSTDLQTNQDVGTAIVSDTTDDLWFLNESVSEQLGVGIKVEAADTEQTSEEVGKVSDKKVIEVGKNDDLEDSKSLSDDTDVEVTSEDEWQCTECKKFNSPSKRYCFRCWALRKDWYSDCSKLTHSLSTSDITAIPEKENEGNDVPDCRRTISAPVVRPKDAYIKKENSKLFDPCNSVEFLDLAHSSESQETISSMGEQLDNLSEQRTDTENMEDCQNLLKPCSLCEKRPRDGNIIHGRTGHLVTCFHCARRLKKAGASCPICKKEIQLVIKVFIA
Target sequence (Q00987 whole entry, looked up): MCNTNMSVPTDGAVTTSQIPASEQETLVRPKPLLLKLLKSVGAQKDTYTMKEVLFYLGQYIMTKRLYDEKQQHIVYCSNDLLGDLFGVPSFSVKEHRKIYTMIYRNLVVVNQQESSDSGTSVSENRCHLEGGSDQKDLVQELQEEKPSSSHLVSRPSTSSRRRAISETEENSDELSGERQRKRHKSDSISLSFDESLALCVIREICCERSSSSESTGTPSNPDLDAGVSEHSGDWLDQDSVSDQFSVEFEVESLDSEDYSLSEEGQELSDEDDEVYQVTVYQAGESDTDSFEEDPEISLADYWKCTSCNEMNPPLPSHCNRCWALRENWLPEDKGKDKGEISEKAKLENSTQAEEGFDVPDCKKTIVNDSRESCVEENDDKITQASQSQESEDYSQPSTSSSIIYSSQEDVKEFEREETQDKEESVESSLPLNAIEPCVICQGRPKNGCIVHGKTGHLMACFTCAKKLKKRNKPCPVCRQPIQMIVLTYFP
HIF-2a conf: HIF-2a reporter inhibitor retest, confirmation, luminescence, 786-0 RCC cells; HIF-2a luciferase reporter luminescence, overnight; 1,800 compounds, 56% hits; inhibition, % at 18.8 µM; shares compounds with HIF-2a block;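 active means mean inhibition across four replicates of at least 40 percent at the single tested concentration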
HIF-1a cs: HIF-1a luciferase reporter signal reduction – MiaPaCa-2 cells, single concentration, counter-screen for HIF-2a inhibitor project, confirmation. MiaPaCa-2 HIF-1a luciferase reporter, desferoxamine, overnight. shares compounds with HIF-2a block. inhibition, % at 18.8 µM. 1,800 compounds, 72% hits;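 active means mean inhibition of the reporter signal across four replicates at the single tested dose of 50% or more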
Of the large screens only hits and unclear results are named; the others gave an inactive call (follow-up assays come after a bar, where shown).

CN1CCN(c2ccc(-c3cc(NC=O)c4ncc(-c5ccc(F)cc5)n4c3)cc2)CC1	none
CC(=O)Nc1ncnc2c1c(-c1ccc(Cl)cc1)nn2C(C)(C)C	HIF-2a block 48 | HIF-2a conf 43 | HIF-1a cs inactive
O=[N+]([O-])/C=C/c1cn(Cc2ccccc2)c2ccccc12	HIF-2a block 43, Peg3 promoter 55 | HIF-2a conf 71 | HIF-1a cs 105
Cc1c(NC(=O)CSc2nnc3c4ccccc4n(CCc4ccccc4)c3n2)c(=O)n(-c2ccccc2)n1C	none | Mdm2-MdmX confirm 101
O=C(O)CCCCCCCCCCP(=O)(c1ccccc1)c1ccccc1	none
O=C(Nc1ccc(Cl)cn1)c1cc2ccccc2o1	none
O=c1[nH]c2ccc(Br)cc2c(=O)o1	HIF-2a block 44 | HIF-2a conf 45 | HIF-1a cs inactive
COc1ccc(CN(CCC(c2ccccc2)c2ccc(OC(C)C)cc2)C(=O)CCl)cc1OC (stereo unspecified)	HIF-2a block 96, Peg3 promoter 106, KKLEB cytotox -85, CF NFkB inh 81 | Mdm2-MdmX confirm 103
O=C(N/N=C/c1c(O)ccc2ccccc12)c1ccc(Br)o1	none | Mdm2-MdmX confirm 90
c1ccc2c(c1)CC(N1CCCCC1)c1ccccc1S2 (stereo unspecified)	none
N#Cc1ccccc1Cn1cc(/C=C/[N+](=O)[O-])c2ccccc21	Shn3 3UTR inh 96, HIF-2a block 96, Peg3 promoter 106 | HIF-2a conf 97 | HIF-1a cs 105
C=CCNC(=O)COC(=O)c1ccc(Cl)c(S(N)(=O)=O)c1	none
Cc1ccc(C2=NN(C(=O)CCl)C(c3cccs3)C2)o1 (stereo unspecified)	HIF-2a block 84, Peg3 promoter 60 | Mdm2-MdmX confirm 101 | HIF-2a conf inactive | HIF-1a cs 51
Cc1c(CCC(=O)N2CCC[C@H]2C(=O)O)c(=O)oc2c(C)c3oc4c(c3cc12)CCCC4	HIF-2a block 57 | HIF-2a conf 71 | HIF-1a cs inactive
COc1ccccc1CC1CC(=O)N(c2ccc([N+](=O)[O-])cc2)C1=O (stereo unspecified)	none
CC1(C)CC(=O)C(C=Nc2ccc(O)c(N=CC3=C(O)CC(C)(C)CC3=O)c2)=C(O)C1	none
Cc1ccc(NC(=O)Cn2c(O)c(N=NC(N)=O)c3ccccc32)cc1	none
CCOC(=O)C1CCCN(C(=O)COc2ccc(C(C)(C)C)cc2)CC1 (stereo unspecified)	HIF-2a block 47.3 | HIF-2a conf 58.0 | HIF-1a cs inactive
CN(C(=O)c1cccc(NC(=O)Cc2ccc(NC(=O)C3CCN(C(=O)C4CCC4)CC3)cc2)c1)C1CCCC1	none
Cc1cc(Nc2nc3ccccc3[nH]c2=O)n(-c2ccccc2)n1	none
CNC(=O)C1Cc2c(-c3ccc4c(c3)OCO4)ccnc2O1 (stereo unspecified)	none
CC1CCN(c2nc3ccc(C(=O)NCCCN4CCCCC4)cc3s2)CC1	none
CC1(C)Cc2cccc(C(=O)NC3CCN(Cc4ccccc4)CC3)c2O1	none
CN(C(=S)NC(=O)c1ccccc1)C1CCCCC1	HIF-2a block 50.2 | HIF-2a conf inactive | HIF-1a cs inactive
Cc1c(Cl)cc(-n2cnnn2)cc1[N+](=O)[O-]	none
CCOC(=O)c1ccc2nc(NC(C)=O)sc2c1	none
Cc1ccc(S(=O)c2snnc2C)cc1 (stereo unspecified)	none
CC(/C=C/c1cccc([N+](=O)[O-])c1)=N/NC(=O)c1cccnc1	none
NC(=O)NC(=O)COC(=O)CCCSc1nc2ccccc2s1	HIF-2a block 71 | HIF-2a conf 83 | HIF-1a cs 62
CCC(C)(C)c1ccc(OCCCC[n+]2ccc(C)cc2)c(C(C)(C)CC)c1	none (no result: Shn3 3UTR inh, HIF-2a block, Peg3 promoter, KKLEB cytotox, CF NFkB inh) | Mdm2-MdmX confirm 102
COc1ccc(/C=N/Nc2cc(C)nc3ccc(OC)cc23)c(OC)c1	Shn3 3UTR inh 96, HIF-2a block 92, Peg3 promoter 107 | Mdm2-MdmX confirm 103
CN(C)CC(CCC(CN(C)C)C(O)(c1ccccc1)c1ccccc1)C(O)(c1ccccc1)c1ccccc1 (stereo unspecified)	none (no result: Shn3 3UTR inh, HIF-2a block, Peg3 promoter, KKLEB cytotox, CF NFkB inh) | Mdm2-MdmX confirm 103
CC(C)c1cccc(-c2csc(C(C)(O)c3ccc(F)c(F)c3)n2)c1 (stereo unspecified)	none
Cc1cccc(NC(=O)/C=C/c2ccc([N+](=O)[O-])s2)c1	Shn3 3UTR inh 91, HIF-2a block 49, Peg3 promoter 107 | HIF-2a conf inactive | HIF-1a cs 103
CN(c1ccccc1)S(=O)(=O)c1ccc(NC(=O)c2ccccc2)cc1	none
Cc1ccc(C(C)C)c(OCC(=O)Nc2ccc3c(c2)nc(CCN2CCCCC2)n3C)c1	Peg3 promoter 105 | Mdm2-MdmX confirm 101
COc1ccc(-c2nc(CS(=O)CC(=O)NCc3ccco3)c(C)o2)cc1 (stereo unspecified)	none
CC(C)=CCC/C(C)=C/CNC(=O)C[C@H]1C[C@H](C(=O)N2CCOCC2)[C@@]2(CCC3CCCC3)c3[nH]c4cc(CCC(=O)N(C)C)ccc4c3CCN2C1=O	HIF-2a block 80 | HIF-2a conf inactive | HIF-1a cs 106
CCCCC(NC(=O)CCc1c(C)c2cc3c4c(oc3c(C)c2oc1=O)CCCC4)C(=O)O (stereo unspecified)	HIF-2a block 53 | HIF-2a conf 55 | HIF-1a cs inactive
CC(C)(C)OC(=O)CNC(=O)c1nc[nH]c1C(=O)NCc1ccc(CNC(=O)OC(C)(C)C)cc1	none
S=C(N/N=C/c1ccc2ncccc2c1)Nc1ccccc1	HIF-2a block 48 | HIF-2a conf inactive | HIF-1a cs 63
COc1cc2nc(N3CCN(c4cc(C)ccc4C)CC3)nc(N)c2cc1OC	Shn3 3UTR inh 94, HIF-2a block 39, Peg3 promoter 102 | Mdm2-MdmX confirm 103 | HIF-2a conf inactive | HIF-1a cs 102
CC1=CC(C)(C)Nc2ccc(C)cc21	none
COc1ccc(CC(N)c2csc(NC(=O)c3ccc(OC)cc3)n2)cc1 (stereo unspecified)	none
O=C(CCc1ccccc1)Nc1ccnn1C1CCN(C/C=C/c2ccccc2)CC1	none
O=C(Nc1nc(-c2cccc3ccccc23)cs1)c1ccc2c(c1)S(=O)(=O)c1ccccc1C2=O	none
